Among all 1,200 compounds or so, about 840 (70%) were called active. The rule behind the calls is not given here. So high a share suggests a set chosen from earlier hits. A selection follows. Results with a measured potency or affinity are listed apart.
Test: NF-kB promoter reporter activators, neuronal cells, dose response, cell-based, SH-SY5Y, luciferase (AID 1241)
Conditions: series mostly up to 30 µM; fold induction over control: at the top concentration

Fold induction over control, inactive:
Oc1ccc(-c2csc(Nc3ncccn3)n2)cc1O 5.94
CC(C)(C)c1ccc(OCCn2ccccc2=O)cc1 12.2
COc1ccc2oc(C(=O)c3ccccc3)c(N)c2c1 12
COc1ccc2[nH]c(-c3cccc(F)c3)cc(=O)c2c1 4.64
COc1ccc(C(=S)Nc2ccc(N(C)C)cc2)cc1 11.3
Cc1nc(-c2ccccc2)sc1-c1ccnn1C 12
Nc1ccccc1C#Cc1ccccc1 14.8
CCOC(=O)c1c(C)oc2c1c(C(c1cccnc1)N1CCCCC1)c(O)c1ccccc12 (stereo not given) 8.46 [at 15 µM]
O=C(Nc1ccc(Cl)cc1F)c1ccccc1Br 8.66
CCOC(=O)c1cnc(SCCc2ccccc2)nc1N 10
O=C(O)c1cccc(N=NN2CCCCCC2)c1 14.9
O=C(O)c1cc(N/N=C/C=C/c2ccccc2)ccc1Cl 13
COc1ccccc1OCCN1CSC(=S)N(C)C1 0.41
CC(C)(C)c1ccc(/C=N/Nc2cccc(C(=O)O)c2)cc1 19.6
O=C(O)/C=C\C(=O)Nc1ccccc1C#Cc1ccc(Br)cc1 2.97
Cc1ccccc1Nc1nc2ccccc2s1 10.2
N=c1c(C(=O)NCc2ccccc2)cc2c(=O)n3ccccc3nc2n1Cc1ccco1 0.59
O=C(/C=C/Nc1cccc([N+](=O)[O-])c1)c1cccs1 9.94
CCOc1ccc(NC(=O)c2ccccc2O)cc1 11.3
Cc1ccc(C(=O)N/N=C2\CCc3ccccc32)c(C)c1 9.87
CCCSc1nsc(NC(=O)CCC)n1 10.6
S=C(c1ccc(-c2ccc(Br)cc2)o1)N1CCCCC1 8.44
Nc1ncn(CC(=O)c2ccccc2)n1 1.01
CCc1ccc(C(=O)NC(=S)Nc2ccc3c(c2)OCCO3)cc1 11.4
COc1ccc(-c2nnc(SC(C)C(=O)Nc3cccc(Cl)c3)o2)cc1 (stereo not given) 12
Cc1ccc(C(=O)/C=C/Nc2cccc([N+](=O)[O-])c2)o1 6.5
Cc1ccc(C(=O)CCNc2ccc(F)c(Cl)c2)o1 5
COc1cccc(-c2noc(-c3cccnc3)n2)c1 11.6
Cc1nn(-c2ccccc2)c(N)c1N=Nc1ccccc1 12.4
Cc1[nH]n(C(N)=S)c(=O)c1N=Nc1ccc2ccccc2c1 10.5
Nc1nc(Nc2cccc(F)c2)nc2ccccc12 13.6
COc1ccc(C2=NN(C(C#N)c3ccc(OC)c(OC)c3)C(c3ccccc3)C2)cc1 (stereo not given) 2.52
Cc1cc2nc(-c3cccnc3SCC(=O)NCc3ccco3)[nH]c2cc1C 6.42
COc1cc(/C=C/C(=O)CC(=O)/C=C/c2ccc(O)c(OC)c2)ccc1O 1.1
COC(=O)CCCSc1nccn1-c1ccccc1 1.03
O=C(/C=C/Sc1ccccc1)c1ccc(Cl)cc1 12.1 [at 15 µM]
Cc1ccc(/C=C/C(=O)Nc2ccccc2C(N)=O)cc1 9.69
CC(=Nc1cccc(C)c1)c1sc2ccccc2c1O 12.8
Oc1ccc(-c2csc(-c3ccccc3)n2)cc1O 5.21
COC(=O)c1cc(-c2c(C)nn(-c3ccccc3)c2C)n[nH]1 1.72
Cc1ccc(C(=O)Nc2cccc(C(=O)O)c2)cc1 11.4
COc1ccc(C(=O)Nc2cccc(OC)c2)cc1 10.8
O=C(NC1CCCC1)c1cc(-c2cccs2)on1 27
O=C(NCCn1ccc2ccccc21)c1ccc2c(c1)OCO2 10.7
N/C(=N\OC(=O)c1ccc2c(c1)OCO2)c1ccc(Cl)cc1 5.91
Cc1ccc(COc2ccc(/C=N/O)cc2)cc1 13.4
O/N=C/c1ccc(OCc2ccccc2)c(Br)c1 12.7
O=C(CCSc1ccc(Cl)cc1)Nc1cccnc1 1.4
O=C(NCCc1ccccc1)c1cc(-c2ccco2)on1 13
COc1ccc(/C(N)=N/OC(=O)CSc2ccccc2)cc1 12.8
Cc1ccc(O)c(/C=N/NC(=O)c2[nH]ncc2Br)c1 10.8
CCCc1noc(-c2ccc(-c3ccccc3)cc2)n1 11.4
CCOC(=O)c1c(NC(=O)CC(C)C)sc(C(C)=O)c1C 2.09
CCOC(=O)c1cc(C(=O)Nc2ccccc2F)nn1C 11.2
CCOC(=O)c1c(C)[nH]c(C(=O)Nc2ccc3c(c2)OCO3)c1C 11.5
CC(=O)Nc1ccc(N=Nc2ccccc2)cc1 12.1
COc1cccc(C(=O)Oc2ccccc2/C=C\C(=O)c2cc3ccccc3o2)c1 1.16
O=C(/C(=C/c1ccc(Cl)cc1)c1nc2ccccc2[nH]1)c1ccccc1 0.3
COc1ccc2cc(CCNC(=O)c3cccs3)c(=O)[nH]c2c1 8.36
CCOC(=O)C1=C(c2ccccc2)O/C(=C(/C#N)C(F)(F)F)S1 8.68 [at 7.5 µM]
COc1ccc(-c2cnn3c(N)c(S(=O)(=O)C(C)(C)C)cnc23)cc1 1.32
Cc1ccc(-c2nc3ccccc3s2)cc1NC(=S)NC(=O)c1ccccc1 4.53
CCc1nc2ccc(C(=O)O)cc2nc1CC 2.38
CCOc1ccc(NC(=O)c2nsc(Cl)c2Cl)cc1 9.51
O=C(OCC(=O)N1CCOCC1)c1ccccc1Cc1ccccc1 9.68
CC(C)(C)c1ccc(NC(=O)Nc2ccc(OCC(=O)N3CCOCC3)cc2)cc1 8.14
CCc1ccc(NC(=O)c2cc(C(C)C)on2)cc1 12.1
CCc1ccc(NC(=O)c2ccc3ncsc3c2)cc1 9.12
Cc1nc2ccc(NC(=O)Cc3ccccc3F)cc2s1 8.01
O=C(O)c1ccc(-c2nc(-c3ccc(Cl)cc3)cs2)cc1 12.6
O=C(c1ccccc1)c1cnc(-c2ccccc2)s1 12.3
Oc1ccc2c(c1)oc1cc(O)ccc12 6.53
CN=c1scc(C)n1/N=C/c1cc(Br)c(O)c(Br)c1 1.35
COc1ccc(OCc2cccc(C(=O)Nn3cc([N+](=O)[O-])cn3)c2)cc1 7.14
O=C(OCC(F)(F)F)c1cccc(COc2ccc3ccccc3c2)c1 12.3
COc1ccc(C(=O)OCCc2ccc(O)cc2)cc1 13.5
O=C(COC(=O)C1CCCCC1)Nc1ccc([N+](=O)[O-])cc1 1.09
Cc1cccn2cc(-c3ccc(Cl)cc3)nc12 11.2
Cc1ccc(Nc2n[nH]c(C)c2[N+](=O)[O-])c(C)c1 2.95
CC(=O)c1cc(NC(=O)c2ccccc2)c(=O)oc1C 1.02
CCOC(=O)c1sc(NC(=O)c2ccccc2OC)nc1C 2.62
Cc1ccn2cc(CSc3ccccc3)nc2c1 11.4
CCSc1nnc(NC(=O)c2ccc(C)cc2)s1 9.12
Cc1ccc(-c2cc(-c3ccccc3C)[nH]n2)c(O)c1 15.7
Cc1nc(N2CCCCC2)c2c(-c3cccs3)csc2n1 1.02
Cc1ccc(C(=O)Oc2oc(-c3ccco3)nc2C=Nc2ccc(Cl)cc2)cc1 13.7
O=c1[nH]c(-c2ccco2)nc2sc3c(c12)CCCC3 12.5
c1ccc(-c2ccc(-c3nc(-c4cccnc4)no3)cc2)cc1 9.39
CC(=O)Nc1ccc2oc(-c3ccccc3)nc2c1 13.2
C=CCSC(=C(C#N)C#N)c1cc2c([nH]1)CCCC2 4.8
Cc1ccc(-n2c(C)cc(C(=O)CSc3nncs3)c2C)cc1 8.62
Cc1ccc(C(=O)/C=C/c2cn(CN3CCN(C)CC3)c3ccccc23)cc1 10.2
OCCC1CN(Cc2ccc3nsnc3c2)CCN1C1CCCC1 (stereo not given) 1.05
C/C(=N\OC(=O)NC(C)C)c1sc(-c2ccc(Cl)cc2)nc1C 2.38
C/C(=N\O)c1sc(-c2ccccc2)nc1C 11.8
Cc1ccc(Nc2nc3ccccc3[nH]2)nc1 7.12
Cc1ccc2c(c1)C(=NC1CCCCC1)c1cc3ccccc3nc1-2 10.2 [at 15 µM]
CCOC(=O)c1cc(C(=O)Nc2cccc(C)c2)nn1C 13.1
Cc1ccccc1C(=O)Nc1cccc(NC(=O)Cn2cnc3c(=O)n(C)c(=O)n(C)c32)c1 1.64
CCc1ccc(NC(=O)c2onc(C)c2Cl)cc1 11.8
N/C(=N\OC(=O)c1ccc(Br)cc1)c1ccccc1 6.72
COc1ccccc1C(=O)O/N=C(\N)c1ccc(Cl)cc1 7.26
Cc1ccc(/C(N)=N/OC(=O)c2ccc(F)cc2)cc1 5.54
N/C(=N\OC(=O)c1ccccc1Cl)c1cccnc1 8.85
Cc1cc(/C=N/NC(N)=S)c(C)n1-c1ccc(Cl)c(Cl)c1 4.51
COc1cccc(C(=O)Nc2ccc(C3CC3(Cl)Cl)cc2)c1 (stereo not given) 7.84
Cc1onc(-c2c(F)cccc2Cl)c1C(=O)OCn1nnc2ccccc2c1=O 1.99
COc1c(Cl)cc(Cl)cc1/C=C/C(=O)c1ccc(NC(=O)c2cccs2)cc1 15.2 [at 15 µM]
Cc1ccc(Nc2n[nH]c(C)c2[N+](=O)[O-])cc1C 12.6
Oc1cccc2ccc(/C=C/c3c(F)cccc3Cl)nc12 8.92
COc1cc(NC(=O)CSc2nc3ccccc3cc2C)c(C(=O)O)cc1OC 1.1
O=C(CCc1nnc(CCCc2ccccc2)o1)NC(C1CC1)C1CC1 8.51
N/C(=N\OC(=O)COc1cc(Cl)c(Cl)cc1Cl)c1ccccn1 12.6
N/C(=N\OC(=O)Cc1cccc2ccccc12)c1ccccn1 3.49
N#Cc1cc2ccccc2nc1SCc1ccccn1 9.71
Fc1ccc(-n2nnc(-c3cccnc3Cl)n2)cc1 12.6
Clc1ncccc1-c1nnn(-c2ccccc2)n1 11.5
Cc1csc(NC(=O)NC2(C(F)(F)F)Oc3ccccc3O2)n1 3.83
CC(C)c1ccc(NC(=O)c2csnn2)cc1 12.2
CC(=O)Nc1ccc(N=Nc2ccc(O)cc2)cc1 14.6
Cc1ccc(NC(=O)Nc2ccc3c(c2)nc(C)n3C)cc1 11.6
COc1ccc(NC(=O)c2noc3c2CCCCC3)cc1 11.6
CS(=O)(=O)c1ccc(C(=O)OCc2nnc(-c3ccc(Cl)cc3)o2)cc1[N+](=O)[O-] 1.33
COc1ccc(/C=C/C(=O)c2ccccc2)c(OC)c1 15.5
Cc1nn(C)cc1/C=C/C(=O)c1cccs1 12.8
